Sampled rows, rich in hits. Any-hit rate of the full collection: about 32%.
PostGolgi yeast = growth inhibition of a yeast mutant, post-Golgi transport screen; hit rate 0.9% among 98,000; inhibition, % at 10 µM; post-Golgi transport phenotypic cell assay; AID 739;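 note: yeast cells grown in 1536-well plates; yeast grown about 18 h at 30C before absorbance read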
CYP2C19 activ = increases human CYP2C19 enzyme activity; P33261; recombinant CYP2C19, luciferin-H EGE luminescence; hits give high values; 0 = fully inhibited enzyme, 1 = untreated enzyme; activation factor at 5 µM; 96,000 tested, under 10 active; AID 1025;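 active = activation factor of at least 2 at 5 µM in the primary screen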;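 note: 0 = wells with 2.5 mM tranylcypromine and 1 = vehicle-only wells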
Target sequence (P33261 whole entry, looked up): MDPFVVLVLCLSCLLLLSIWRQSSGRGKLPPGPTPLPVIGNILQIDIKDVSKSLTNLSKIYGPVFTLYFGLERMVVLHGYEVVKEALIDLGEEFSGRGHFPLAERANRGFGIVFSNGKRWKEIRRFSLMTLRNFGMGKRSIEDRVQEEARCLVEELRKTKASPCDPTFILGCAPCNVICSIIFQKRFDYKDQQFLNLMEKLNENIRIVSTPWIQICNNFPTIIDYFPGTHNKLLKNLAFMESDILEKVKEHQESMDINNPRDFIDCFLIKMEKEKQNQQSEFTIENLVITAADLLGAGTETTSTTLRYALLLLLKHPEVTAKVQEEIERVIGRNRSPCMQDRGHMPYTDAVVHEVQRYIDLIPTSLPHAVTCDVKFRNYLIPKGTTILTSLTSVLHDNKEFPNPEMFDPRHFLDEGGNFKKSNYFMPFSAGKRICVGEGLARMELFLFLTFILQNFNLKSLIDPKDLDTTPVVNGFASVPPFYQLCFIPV
CYP2C9 activ = CYP2C9 (human) activation. P11712. recombinant CYP2C9, luciferin-H conversion, luminescence; hits give high values; factor 1 = untreated enzyme, 0 = blocked. activation factor at 5 µM. hit rate 1.4% among 96,000. AID 1024;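 active = activation factor of 2 or more for CYP2C9 at a 5 µM dose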;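 note: 0 = sulfaphenazole-blocked wells and 1 = vehicle-only wells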
CYP2C9 inhib = human CYP2C9 inhibition; inhibition, % at 5 µM; CYP2C9 Supersomes, luciferin-H conversion, luminescence; AID 777; hit rate 20% among 96,000;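 active = blocking of liver enzyme CYP2C9 beyond about 50% at 5 µM, limit read from the data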
CYP2C19 inhib = human CYP2C19 inhibition | P33261 | inhibition, % at 5 µM | hit rate 21% among 96,000 | AID 778 | CYP2C19 Supersomes, luciferin-H EGE luminescence, 30 min;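 active = CYP2C19 inhibition above a set limit at 5 µM in the primary screen, cut at about 50% in these data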;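 note: plate controls were negative control wells for no effect and 2.5 mM tranylcypromine positive control for full effect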
PostGolgi ctrl = growth of the yeast control strain, post-Golgi counter-screen; inhibition, % at 10 µM; AID 738; efflux-deficient yeast background strain, growth absorbance A615, 16 h; hit rate 5% among 98,000
Numbers without * were called inactive. Cut-off read from the data, not from the text of the source, unless noted: active = inhibition above about 30%; inactive = the rest.

`Cc1ccc(C(=O)n2c3ccccc3c3ccccc32)cc1` gave PostGolgi yeast -2.0, CYP2C19 activ 0.9, CYP2C9 activ 0.2, CYP2C9 inhib 78.0*, CYP2C19 inhib 7.1 and PostGolgi ctrl 0.0.
For Brc1ccc(Oc2nsnc2N2CCOCC2)cc1 the results were PostGolgi yeast 0.2, CYP2C19 activ 0.1, CYP2C9 activ 0.8, CYP2C9 inhib 24.3, CYP2C19 inhib 89.3* and PostGolgi ctrl 6.8.
For COc1ccccc1NC(=O)C(C)NS(=O)(=O)c1ccccc1 (configuration not stated) the results were PostGolgi yeast 6.6, CYP2C19 activ 0.5, CYP2C9 activ 2.7*, CYP2C9 inhib -174.9, CYP2C19 inhib 50.6* and PostGolgi ctrl 1.8.
`Cc1cccc(C)c1N(CC(=O)NN=C1CCCCCC1)S(C)(=O)=O` gave PostGolgi yeast -0.6, CYP2C19 activ 0.8, CYP2C9 activ 0.8, CYP2C9 inhib 17.1, CYP2C19 inhib 21.5 and PostGolgi ctrl 8.0.
Screening CC1Cc2nc(SCC(=O)Nc3ccc(F)cc3F)n(C)c(=O)c2S1 (configuration not stated) returned CYP2C19 activ 0.7, CYP2C9 activ 0.5, CYP2C9 inhib 52.7* and CYP2C19 inhib 27.0.
Cn1cc(S(=O)(=O)N2CCN(c3cccc(C(F)(F)F)c3)CC2)c(=O)n(C)c1=O was read as PostGolgi yeast -9.3, CYP2C19 activ 0.7, CYP2C9 activ 1.5, CYP2C9 inhib -45.7, CYP2C19 inhib 26.9 and PostGolgi ctrl 3.5.
CC1CCN(C(=O)CCc2ccc(S(=O)(=O)NC(C)C)cc2)CC1 was read as PostGolgi yeast -0.9, CYP2C19 activ 0.5, CYP2C9 activ 0.5, CYP2C9 inhib 46.3, CYP2C19 inhib 53.0* and PostGolgi ctrl 16.5.
Screening O=C(O)CCC(NS(=O)(=O)c1ccc(-c2ccccc2)cc1)C(=O)O (configuration not stated) returned PostGolgi yeast -0.8, CYP2C19 activ 1, CYP2C9 activ 1.1, CYP2C9 inhib -12.9, CYP2C19 inhib -2.7 and PostGolgi ctrl -1.2.
`Cn1c(Cn2c(=O)sc3ccccc32)nnc1SCC(=O)Nc1ccc2c(c1)OCO2` gave PostGolgi yeast -1.1 and PostGolgi ctrl 0.3.
Screening N#CCCN1CCN(C(=S)c2ccc(-c3cccc(Cl)c3)o2)CC1 returned PostGolgi yeast -4.0, CYP2C19 activ 0.1, CYP2C9 activ 0.7, CYP2C9 inhib 31.9, CYP2C19 inhib 92.6* and PostGolgi ctrl 17.2.
For COc1cccc(Cn2c(N)c(C#N)c3nc4ccccc4nc32)c1OC the results were PostGolgi yeast 0.3, CYP2C19 activ 0.7, CYP2C9 activ 0.8, CYP2C9 inhib 16.8, CYP2C19 inhib 25.3 and PostGolgi ctrl 0.6.
`CC(=O)c1cccc(NC(=O)C2CCN(S(=O)(=O)c3c(C)n[nH]c3C)CC2)c1` gave PostGolgi yeast 1.2, CYP2C19 activ 0.3, CYP2C9 activ 0.8, CYP2C9 inhib 18.1, CYP2C19 inhib 71.4* and PostGolgi ctrl -0.1.
c1ccc2cc(-c3cc4ccccn4c3)ccc2c1 was read as PostGolgi yeast -10.0, CYP2C19 activ 0.9, CYP2C9 activ 0.9, CYP2C9 inhib 12.6, CYP2C19 inhib 9.1 and PostGolgi ctrl 8.3.
`C=CCn1c(SCn2nnc3ccccc3c2=O)nnc1-c1ccc(Br)cc1` gave PostGolgi yeast 24.2, CYP2C19 activ 0.2, CYP2C9 activ 0.2, CYP2C9 inhib 75.2*, CYP2C19 inhib 75.6* and PostGolgi ctrl 19.0.

Screening results (PubChem BioAssay)
